PMP22 txn = Cell-based coincidence reporter assay to measure PMP22 gene transcription in S16 Pmp22-F2sN cells - Primary screen; 43,000 compounds, 2% hits; Potency, µM (top dose mostly 57.5 µM), most hits filed as inhibitors; S16 Pmp22-F2sN Schwann cells, FLuc/NLuc coincidence luminescence, 24 h; active = clear falling dose curves in both reporters; inconclusive = both reporters move, but less clearly or upward; inactive = either reporter flat; the % is the NLuc reporter signal
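Reporter cells (S16 Pmp22-F2sN, 500–1,000 per well) exposed to compounds for 24 h, 37C, 5% CO2; lysis with FLuc read after 10 min, then Stop&Glo and NLuc read after 10 min.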
OvCa metastasis = Primary qHTS assay for Inhibitors of ovarian cancer metastasis using an organotypic tumor microenvironment (TME) model. Potency, µM (series often up to 45.8 µM), usual class: inhibitors. SKOV3ip1-GFP adhesion/invasion on 3D omental model, fluorescence. 46,000 compounds, 0.1% hits. AID 1963576, 2024; also: nearly all actives have a fitted effect of over 65% in size
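A 3D layer of primary human omental fibroblasts, mesothelial cells, fibronectin and collagen I, grown 48 hr, received SKOV3ip1-GFP cells in serum-free medium plus compounds at 0.36-46 umol/L. After 2 hr RT and 16 hr 37 C, fixed adherent GFP cells were counted; normalized to DMSO and tomatine.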
p53null 39C kill = qHTS Screen for Compounds that Selectively Target Cancer Cells with p53 Mutations: Cytotoxicity of p53 Null Cells at the Nonpermissive Temperature; H1299 p53-null (neo) cells, 39C, ATPlite viability, 24 h; 55,000 compounds, 0.97% hits; Potency, µM (series often up to 46.1 µM), usual class: cytotoxic; AID 904, 2007; also: nearly all actives have a fitted effect of over 50% in size
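Cells seeded at 600/well, 37C overnight. Compound added (up to 46 uM), plates shifted to 39C for 24 hr. ATPlite added, luminescence read after 20 min at room temperature.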
S16 viability = Cell viability qHTS assay in S16 Pmp22-F2sN cells | 43,000 compounds, 0.48% hits | S16 Pmp22-F2sN Schwann cells viability, CellTiter-Glo, 24 h | Potency, µM (doses to about 57.5 µM), hits mostly cytotoxic; also: nearly all actives have a fitted effect of over 65% in size
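Viability was measured by CellTiter-Glo luminescence (15 min, room temperature). This followed 24 h at 37 °C of compound exposure (23 nL pin transfer) in S16 Pmp22-F2sN Schwann cells, 500-1,000 per well.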
pS6 MEF inh = Acumen qHTS Assay for Inhibitors of the mTORC1 Signaling Pathway in MEF (Tsc2-/-, p53-/-) Cells: Sytravon; 44,000 compounds, 0.78% hits; Tsc2-/- p53-/- MEF, phospho-rpS6 immunofluorescence/PI, 24 h; Potency, µM (doses to about 38.3 µM), actives largely listed as inhibitors; also: nearly all actives have a fitted effect of over 50% in size
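Compounds act on Tsc2-/-, p53-/- fibroblasts carrying an empty vector for 24 h before fixation and dual staining for phospho-S6 and DNA (propidium iodide). Values are percentages of cells above a rapamycin-defined pS6/PI threshold.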
p53null 32C kill = qHTS Screen for Compounds that Selectively Target Cancer Cells with p53 Mutations: Cytotoxicity of p53 Null Cells at the Permissive Temperature | H1299-neo p53 null cells, ATP luminescence, 24 h, 32C | Potency, µM (highest dose often 46.1 µM), actives largely listed as cytotoxic | 55,000 compounds, 0.62% hits | AID 903, 2007; also: nearly all actives have a fitted effect of over 55% in size
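H1299-neo (p53-null) cells, 600/well, were pre-incubated overnight at 37C, then exposed to compounds at up to 46 uM for 24 hr at 32C. Viability was measured as ATP content by luminescence, and AC50 values came from Hill fits.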
Numbers stand for hits; n = inactive; u = inconclusive; x = no result shown. Shown are actives, neighbours in structure and some others; about 3.1% of the full set was active somewhere. Unless noted, calls follow the shape of the dose curve; as a rule, active = well fitted curve in the direction sought with a large enough effect; inconclusive = small, poorly fitted or top-dose-only effect, or another doubt; inactive = no such curve, though single readings can be large; an effect the other way counts as inactive or inconclusive.

SMILES	PMP22 txn	OvCa metastasis	p53null 39C kill	S16 viability	pS6 MEF inh	p53null 32C kill
Nc1nc(N)c2nc(-c3cccc(O)c3)c(-c3cccc(O)c3)nc2n1	x	n	x	x	x	x
COc1ccc(C=Cc2cc(OC)c(OC)c(OC)c2)cc1O	x	n	x	x	x	x
Cc1ccc(-n2ncc(C(=O)NCCN3CCC(Cc4ccccc4)CC3)c2C2CCN(C(=O)OC(C)(C)C)CC2)cc1	u	u	20µM	u	u	u
O=C(CN1C(=O)C(c2ccc(F)cc2)=NC12CCCCCC2)Nc1ccc(F)c(Cl)c1	u	u	u	u	n	n
CCCC(=O)Nc1cccc(-c2nc3ncccc3o2)c1	x	n	n	x	n	n
Cc1ccc(O)c(NC(=O)c2noc3c2CCCC3)c1	x	n	10µM	x	n	u
COc1cc(CCc2cc(NC(=O)c3ccc(N4C[C@@H](C)N[C@@H](C)C4)cc3)n[nH]2)cc(OC)c1	x	n	x	x	x	x
C[C@H]1[C@H](O)O[C@@H]2O[C@@]3(C)CC[C@@H]4[C@H](C)CC[C@@H]1[C@@]24OO3	x	n	x	x	x	x
CN(C)c1ccc(C2C=C(c3ccccc3)Nc3nnnn32)cc1 (stereo unspecified)	u	n	7.94µM	n	u	u
Cn1cc(C(=O)N/N=C/c2cccs2)c2ccccc21	x	x	n	x	x	n
COc1ccccc1Nc1c2c(nc3ccc(NC(=O)c4cccc(OC)c4OC)cc13)CCCC2	u	u	n	u	16µM	n
CC(N[C@H]1CCCC[C@H]1NC(=O)c1ccc(Cl)cc1)c1cccc2ccccc12 (stereo partly specified)	x	n	x	x	x	x
O=C(NC1CCN(Cc2ccccc2)CC1)c1ccc(Cn2c(=O)c3ccccc3n(Cc3ccc(F)cc3)c2=O)cc1	u	n	n	u	3.3µM	n
FC(F)(F)c1cccc(Nc2c3c(nc4ccc(Cl)cc24)CCC3)c1	u	n	u	u	5.8µM	u
CCN(CC)S(=O)(=O)c1ccc(NC(=O)CCc2c(C)nc3cc(-c4ccc(Cl)cc4)nn3c2C)cc1	7.8µM	n	n	u	12µM	n
CN(C)c1ccc(C(=O)Nc2sc(Nc3ccccc3)nc2C(N)=O)cc1	n	n	u	n	4.6µM	u
COC(=O)c1cc(C)nc2c1c(=O)nc(SCc1cc(C)ccc1C)n2C1CC1	u	n	n	n	n	n
CCSc1ncc(Cl)c(C(=O)Nc2c(C(=O)Nc3cccc(C)c3)oc3ccccc23)n1	n	n	n	n	n	n
O=C(c1ccc(C=Cc2n[nH]c3ccccc23)cc1)N1CCNCC1	x	n	x	x	x	x
CCOCCCNC(=O)c1ccc(-n2c(-c3ccccc3)cc3c2CCCCC3)cc1	n	n	n	n	n	n
CC1(C)[C@H]2CC[C@]3(C)[C@@H](C(=O)C=C4[C@@H]5C[C@@](C)(C(=O)O)CC[C@]5(C)CC[C@]43C)[C@@]2(C)CC[C@@H]1O	x	n	x	x	x	x
c1cc(CN2CCCNCCNCCCNCC2)ccc1CN1CCCNCCNCCCNCC1	x	n	x	x	x	x
Cc1oc(-c2cccc(Cl)c2)nc1CN1CCC(C(=O)NCCCN2CCN(c3ccc(F)cc3)CC2)CC1	9.6µM	n	n	10µM	n	n
CCOC(=O)c1cccc(NC(=O)c2ccc3c(Cl)c4c(nc3c2)CCC4)c1	n	n	0.398µM	n	u	u
C=CCn1c(C)cc(C(=O)COC(=O)[C@@H](NC(=O)c2ccccc2Cl)C(C)C)c1C	x	x	x	x	x	11µM
SMILES	PMP22 txn	OvCa metastasis	p53null 39C kill	S16 viability	pS6 MEF inh	p53null 32C kill
Cc1ccccc1CCNC(=O)c1ccc2c(c1)nc1n2CCC(C)C1 (stereo unspecified)	u	n	u	n	n	10µM
CC1CCCN(CCCNC(=O)c2ccc3c(c2)N(Cc2ccc(Cl)cc2)C(=O)c2ccccc2S3(=O)=O)C1 (stereo unspecified)	u	u	15.8µM	u	13.1µM	u
Cc1ccc(CN2C(=O)c3ccccc3Sc3ccc(C(=O)NCCCN4CCOCC4)cc32)cc1	u	n	u	n	11.7µM	n
Fc1ccc(Nc2nc(Nc3ccc(F)cc3)nc(N3CCOCC3)n2)cc1	n	n	n	n	2.1µM	n
Cc1ccc(NC(=O)Cn2cc(C(=O)C3CCCCC3)c3ccccc32)c(C)c1	u	n	n	n	n	n
Cc1cc(Nc2cccc(Cl)c2)nc2ccc(NC(=O)Cc3cccc(C(F)(F)F)c3)cc12	u	u	u	n	n	n
CCCCN(CC)CCCNC(=O)C1CCN(c2nc3ccc(CC)cc3s2)CC1	u	u	13µM	u	7.4µM	u
N#CC1=C2SCN(C3CCCCC3)CN2C(=O)CC1c1ccc(Cl)cc1 (stereo unspecified)	u	n	n	n	n	n
Cc1ccc(S(=O)(=O)Nc2cccc(-c3ccc(N4CCC(C)CC4)nn3)c2)s1	x	n	15.8µM	x	u	12.6µM
O=C(Nc1cc(Cl)cc(Cl)c1)c1ccc(F)c(S(=O)(=O)NC2CCCCC2)c1	u	n	20µM	n	u	u
COc1ccc(S(=O)(=O)Nc2cccc(-c3ccc(N4CCC(C)CC4)nn3)c2)c(OC)c1	x	n	13µM	x	n	13µM
COc1cc(NC(=O)c2cccc(F)c2)ccc1NC(=O)c1cc2ccccc2o1	n	n	n	n	16µM	n
CCc1ccc2nc(N3CCN(C(=O)c4ccco4)CC3)sc2c1	u	n	n	n	n	n
O=C(Nc1ccc2c(c1)CCC2)C1CCCO1 (stereo unspecified)	x	x	n	x	x	n
COc1cc(-c2nc3ccc(Cl)cn3c2Nc2ccc3c(c2)OCO3)ccc1O	u	n	n	n	n	n
CCc1cccc(C)c1NC(=O)Cn1nc(C)n2cccc2c1=O	n	n	13µM	n	u	n
CCOc1ccc(-c2cccc(NS(=O)(=O)c3ccc(C)s3)c2)nn1	n	n	n	n	n	n
CCc1nn(CC(=O)NCc2ccccc2Cl)c(=O)c2cccn12	n	n	16µM	n	2.6µM	n
Cc1ccccc1Nc1c(-c2ccc(N3CCOCC3)cc2)nc2cccc(C)n12	n	n	u	n	n	u

Bioassay records from PubChem.
